# Assay results published in PubChem BioAssay AID463173 (ICCB-Longwood Screening Facility, Harvard Medical School, 2010).
# The whole screen tested about 52,000 compounds, of which about 4,300 (8.3%) were called active. This excerpt belongs to a sample that is enriched for actives. A number with no mark means an inactive call. Cut-off read from the data, not from the text of the source: active = survival mostly below about 52% (no sharp cut-off); inactive = mostly above about 56%.
# System: DeltatarO mutant
# Assay: S. aureus survival, RN4220 and DeltatarO strains – OD600, teichoic acid synthesis inhibitors, primary screen (AID 463173)
# Settings: S. aureus RN4220 wild type/DeltatarO growth, OD600, 18 h, stronger effect = lower value, screened at 18.75 µg/mL (by protocol)
row,SMILES,survival
1,CC(=O)c1cc2c(cc1N/C(=N/S(=O)(=O)c1ccc(Cl)cc1)c1ccc(F)cc1)OCO2,99%
2,Cc1ccc(CNCC(C)O)s1 (stereo not given),73%
3,Cc1ccc(-c2nnn3c2nc(NCC(C)c2ccccc2)c2ccccc23)cc1 (stereo not given),91%
4,COc1cc(OC)c(NC(=O)CCNS(=O)(=O)c2ccc3c(c2)oc(=O)n3C)cc1Cl,83%
5,CCOc1ccc(OCC)c(NC(=O)c2cc3ccccn3n2)c1,87%
6,Cc1cc(N2CCN(C)CC2)nc2ccc(NC(=O)c3ccc(C(C)(C)C)cc3)cc12,-3% (active)
7,CC1CCN(S(=O)(=O)c2ccc3c(c2)CCN3)CC1,102%
8,CCn1c(COc2ccc(Cl)cc2Cl)nc2ccccc21,57%
9,CCC(=O)N1CCc2cc(CNS(=O)(=O)c3ccc(Br)s3)ccc21,47% (active)
10,COc1ccc(C(=O)Nc2cc(-c3nc4ccccc4s3)ccc2OC)cc1,19% (active)
11,CCCN1CCN(CCCNC(=O)c2ccc3c(c2)sc2nc(-c4ccc(OC)cc4)cn23)CC1,73%
12,Cc1nnc2c(N3CCN(c4ccccc4)CC3)nc3ccc(C(=O)c4ccccc4)cc3n12,80%
13,COc1ccccc1NC(=O)c1c(NCc2ccc(OC)c(OC)c2OC)sc2c1CCCC2,93%
14,COc1ccc(OC)c(C2CC(=O)Nc3c2c(=O)n(C)c2ncnn32)c1 (stereo not given),166%
15,O=C(CN1CCN(c2ccc(F)cc2)CC1)N1CCCC1,83%
16,Cc1cc(C(=O)Nc2ccccc2C(=O)O)c(C)o1,66%
17,CCOC(=O)c1c(SCC(=O)Nc2cccc(C)c2C)nc(=O)[nH]c1C,67%
18,COc1ccc(CCNc2nc3cc(OC)c(OC)cc3c3nc(-c4cccnc4)nn23)cc1OC,117%
19,CCOc1ccc(-c2nc(CSCC(=O)NCc3ccc(C)cc3)c(C)o2)cc1,78%
20,Cc1ccc(C)c(Cn2c(=O)n(CCCCC(=O)NCc3ccccc3Cl)c(=O)c3ccccc32)c1,107%
21,COC(=O)c1ccc(Nc2nc(-c3ccccc3Cl)nc3ccccc23)cc1,21% (active)
22,COc1ccc(N2C(=O)CSC23C(=O)N(CC(=O)NC2CCCCC2)c2ccccc23)cc1 (stereo not given),83%
23,Cn1c(=O)n(C)c2cc(S(=O)(=O)Nc3ccccc3C(=O)O)ccc21,105%

row,SMILES,survival
1,Cc1nc2nc(SCC(=O)O)nn2c(C)c1Cc1c(F)cccc1Cl,93%
2,COCCCN1C(=O)c2oc3ccccc3c(=O)c2C12C(=O)N(C)c1ccccc12 (stereo not given),64%
3,COC(=O)CC(=O)CSc1nc(C)cc(C)c1C#N,80%
4,COc1cccc(OCCCCn2c(-c3ccc(Cl)cc3)nc3ccccc3c2=O)c1,62%
5,Cc1ccc(C(C)C)c(OCCCn2c(=O)oc3ccc(C)cc32)c1,-5% (active)
6,COc1cccc(CNC(=O)Cn2c(SCC(=O)Nc3ccc(C)c(C)c3)nc3ccccc32)c1,87%
7,CCc1ccc(CNC(=O)c2cnc3sc(N4CCCCC4)nn3c2=O)cc1,99%
8,CCC(=O)NC(c1ccccc1OC)c1cc(Cl)c2cccnc2c1O (stereo not given),68%
9,CCN1CCN(C(=O)c2cnn(-c3cccc(C)c3)c2C2CCN(C(=O)OC(C)(C)C)CC2)CC1,89%
10,CCOc1ccc(NC(=O)C2CCCN(c3cnccn3)C2)cc1 (stereo not given),86%
11,O=C(O)Cn1nnnc1SCC(=O)Nc1ccc(F)cc1F,75%
12,Cc1ccc(S(=O)(=O)CC(=O)Nc2sc3c(c2C#N)CCCCC3)cc1,72%
13,COc1ccc(Cn2c(SCc3ccc(C(=O)NCc4cccs4)cc3)nc3cccnc32)cc1,63%
14,Cc1c(C(=O)NCc2ccc(Cl)cc2)sc2nc3n(c(=O)c12)CCCCC3,51% (active)
15,CCc1ccc(S(=O)(=O)N2CCN(c3ccc(Cl)c(Cl)c3)CC2)cc1,118%
16,COc1ccc(CNC(=O)CCS(=O)(=O)c2cc(Br)cc3c2N(C(C)=O)C(C)C3)cc1 (stereo not given),92%
17,COc1ccc(OC)c(NC(=O)N2CC3CCCN3c3ccccc32)c1 (stereo not given),89%
18,O=C(CCC1N=C2c3ccccc3N=C(SCc3ccc(Cl)cc3)N2C1=O)NCCc1ccccc1 (stereo not given),90%
19,O=C(Nc1ccc(Cl)cc1)C(NS(=O)(=O)c1cccs1)c1ccccc1 (stereo not given),19% (active)
20,Cc1ccc(/C=C/c2nc3ccccc3[nH]2)cc1,67%
21,O=[N+]([O-])c1cc(-c2nc(-c3ccccc3)no2)ccc1NCCc1ccccc1,58%
22,COc1ccc(S(=O)(=O)N(CC(=O)NCCSCc2ccccc2)c2ccc(C)cc2)cc1,54%
23,CCC1CN(C(=O)NCc2cccc(OC)c2)c2ccccc2O1 (stereo not given),62%

row,SMILES,survival
1,O=C(Cn1c(SCCOc2ccccc2Cl)nc2ccccc21)N1CCOCC1,39% (active)
2,Cc1ccc(-n2ncc(C(=O)NCCN3CCc4ccccc4C3)c2C2CCNCC2)cc1C,95%
3,C#CCn1c(/C=C/c2ccc(Cl)cc2)nc2ccccc21,10% (active)
4,Cc1ccc(-n2c(SCCC(C)C)nc3sc4c(c3c2=O)CC(C)(C)OC4)cc1,49%
5,Cc1ccccc1NC(=O)N1CCCC(c2nc(-c3ccc(F)cc3)no2)C1 (stereo not given),93%
6,O=C(CSc1cn(CCNC(=O)c2cccc(C(F)(F)F)c2)c2ccccc12)Nc1ccc2c(c1)OCCO2,87%
7,Cc1cccc(N(CC(=O)N(C)Cc2ccccc2)S(=O)(=O)c2ccccc2)c1C,47%
8,O=C1C2C3C=CC(C3)C2C(=O)N1c1ccc(Cl)cc1 (stereo not given),70%
9,COc1cc(OC)c(N(C)C(=O)c2sc3nc4n(c(=O)c3c2C)CCCC4)cc1Cl,53%
10,CCc1ccc(-n2c(=O)c3c4c(sc3n(Cc3ccc(C)cc3)c2=O)CCC4)cc1,132%
11,Cc1cc(C(=O)NCc2ccc(C(=O)O)o2)c(C)o1,58% (active)
12,CCc1cccc(NC(=O)Cn2c(=O)n3nc(-c4cccc(F)c4)nc3c3ccccc32)c1,52% (active)
13,O=C(c1ccccc1)n1nc(-c2ccccc2)nc1NCc1ccc(F)cc1,12% (active)
14,COc1cc(OC)cc(-n2c(=O)c3ccccc3n(Cc3ccccc3C#N)c2=O)c1,128%
15,CCc1ccc(-c2cc(C)no2)cc1S(=O)(=O)Nc1ccc(Cl)cn1,17% (active)
16,O=S(=O)(Nc1nc2ccccc2nc1Nc1ccccc1Br)c1ccccc1,112%
17,CCOCCc1nn2c(=O)cc(COC(=O)c3ccccc3NC(=O)c3cccs3)nc2s1,58%
18,COc1ccc(-c2nc3ccc(NS(=O)(=O)c4ccc(C)cc4)cc3o2)cc1,45%
19,NS(=O)(=O)c1ccc(CCNC(=O)Cn2c(=O)c3cccn3c3ccc(F)cc32)cc1,89%
20,O=C(Nc1nnc(S(=O)(=O)N2CCN(c3ccc(F)cc3)CC2)s1)c1ccc(Cl)cc1,57%
21,CC1CCN(S(=O)(=O)c2csc(C(N)=O)c2)CC1,85%
22,CCC(CC)C(=O)Nc1cc(-c2nc3cccnc3s2)ccc1C,57% (active)
23,CCc1nn2c(=O)cc(COC(=O)C(CC)c3ccccc3)nc2s1 (stereo not given),92%

row,SMILES,survival
1,CCN(CC)c1cc(C)c2cc(NC(=O)c3ccc(OC)c(OC)c3)ccc2n1,35% (active)
2,COc1ccc2c(c1)-c1nc(NC(=O)c3cc(OC)c(OC)c(OC)c3)sc1CC2,57%
3,CCOC(=O)c1c(NC(=O)COc2ccc(OC)cc2)sc(C(=O)N(CC)CC)c1C,3% (active)
4,COc1ccc(CNC(=O)c2cc(-c3ccc(OC)cc3)on2)cc1,210%
5,COc1cccc(CNC(=O)c2cc(S(=O)(=O)N3CCCCC3)c[nH]2)c1,64%
6,Cn1c(=O)c(C(=O)NCCN2CCNCC2)c(O)c2ccccc21,68%
7,CCCc1nnc(NC(=O)c2cc(=O)c3ccccc3o2)s1,63%
8,CCCCN1C(C(=O)c2ccccc2)=C(OC(=O)CC)c2ccccc2S1(=O)=O,-4% (active)
9,CCN1C(=O)C(Cc2nc3ccccc3c(=O)n2-c2cccc(C)c2)c2ccccc21 (stereo not given),50%
10,CCCn1c(CN2CCN(c3ccc(OC)cc3)CC2)nc2c1c(=O)[nH]c(=O)n2C,91%
11,CCN(CC)c1cc(C)c2cc(NC(=O)/C=C/c3ccccc3Cl)ccc2n1,53%
12,CC(C)c1ccc(NS(=O)(=O)c2cc(Br)cc3c2N(C(=O)C2CC2)CC3)cc1,56%
13,COc1ccc(CCNC(=O)c2ccc3c(c2)N(Cc2ccccc2C)C(=O)c2ccccc2S3)cc1OC,118%
14,Cc1nn(-c2ccccc2)c2c1N(CCCC(=O)NCc1ccc(Cl)cc1)C(=O)CS2,94%
15,COc1cc(CNC(=O)C2CCCCN2S(=O)(=O)c2ccc(F)cc2)cc(OC)c1OC (stereo not given),83%
16,CS(=O)(=O)N1CCc2cc(C(=O)Nc3ccc(S(N)(=O)=O)cc3)ccc21,48%
17,O=C(Cn1c(=O)c2cccn2c2ccc(F)cc21)N1CCN(c2ccccc2F)CC1,56%
18,CCc1ccc(C2c3c(n[nH]c3C)C(=O)N2c2ccc(C)cc2)cc1 (stereo not given),8% (active)
19,CCn1c2ccccc2c2cc(NC(=O)COc3cc(C)ccc3C)ccc21,29% (active)
20,COc1ccc(-c2noc(-c3ccc(NCc4cccnc4)c([N+](=O)[O-])c3)n2)cc1,56%
21,CCn1c(CN2CCC(C)CC2)nc2cc(NC(=O)COc3ccc([N+](=O)[O-])cc3)ccc21,82%
